Test results reported in the supplement of paper PMC8728848.
Many of the other results were omitted from the sample, so the strongest signals are more common in it than they were.

Tests used:
Test in all cases: glycan array binding signal (z-score within array); higher = stronger binding
Conditions in all cases: glycan notation: IUPAC condensed, linker removed; mutation: E41A
[1] = target: GlcNAc(b1-2)[GlcNAc(b1-4)]Man(a1-3)[GlcNAc(b1-4)][GlcNAc(b1-2)Man(a1-6)]Man(b1-4)GlcNAc(b1-4)GlcNAc
Method in brief: (§1)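 Glycan array binding is given as a within-array Z-score, which can be read as non-binding when negative. The arrays, 3228 of them, came from the Consortium for Functional Glycomics database and were retained only where the protein sequence was available. Z-scores were averaged across arrays of the same protein sequence at different concentrations or buffers and across linkers.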

[2] = target: GlcNAc(b1-3)Gal(b1-4)GlcNAc(b1-2)[GlcNAc(b1-3)Gal(b1-4)GlcNAc(b1-6)]Man(a1-6)[GlcNAc(b1-3)Gal(b1-4)GlcNAc(b1-2)Man(a1-3)]Man(b1-4)GlcNAc(b1-4)GlcNAc
Method in brief: as §1

[3] = target: GlcNAc(b1-3)Gal(b1-4)GlcNAc(b1-3)Gal(b1-4)GlcNAc(b1-3)Gal(b1-4)GlcNAc(b1-3)Gal(b1-4)GlcNAc(b1-2)Man(a1-3)[GlcNAc(b1-3)Gal(b1-4)GlcNAc(b1-3)Gal(b1-4)GlcNAc(b1-3)Gal(b1-4)GlcNAc(b1-3)Gal(b1-4)GlcNAc(b1-2)Man(a1-6)]Man(b1-4)GlcNAc(b1-4)GlcNAc
Method in brief: as §1

[4] = target: GlcNAc(b1-3)Gal(b1-4)GlcNAc(b1-3)Gal(b1-4)GlcNAc(b1-3)GalNAc
Method in brief: as §1

Kdn(a2-3)Gal(b1-4)Glc = target: Kdn(a2-3)Gal(b1-4)Glc
Method in brief: as §1

[5] = target: Man(a1-2)Man(a1-2)Man(a1-3)Man
Method in brief: as §1

[6] = target: Man(a1-2)Man(a1-2)Man(a1-6)[Man(a1-3)]Man
Method in brief: as §1

Man(a1-2)Man(a1-3)Man = target: Man(a1-2)Man(a1-3)Man
Method in brief: as §1

[7] = target: Man(a1-2)Man(a1-3)[Man(a1-2)Man(a1-6)]Man
Method in brief: as §1

[8] = target: Man(a1-2)Man(a1-3)[Man(a1-2)Man(a1-6)]Man(a1-6)[Man(a1-2)Man(a1-2)Man(a1-3)]Man
Method in brief: as §1

[9] = target: Man(a1-2)Man(a1-3)[Man(a1-6)]Man(a1-6)[Man(a1-2)Man(a1-3)]Man(b1-4)GlcNAc(b1-4)GlcNAc
Method in brief: as §1

[10] = target: Man(a1-2)Man(a1-6)[Man(a1-3)]Man(a1-6)[Man(a1-2)Man(a1-2)Man(a1-3)]Man
Method in brief: as §1

[11] = target: Man(a1-2)Man(a1-6)[Man(a1-3)]Man(a1-6)[Man(a1-2)Man(a1-2)Man(a1-3)]Man(b1-4)GlcNAc(b1-4)GlcNAc
Method in brief: as §1

[12] = target: Man(a1-3)[Man(a1-6)]Man(a1-6)[Man(a1-2)Man(a1-3)]Man(b1-4)GlcNAc(b1-4)GlcNAc
Method in brief: as §1

[13] = target: Neu5Ac(a2-3)Gal(b1-3)GlcNAc(b1-2)Man(a1-3)[GlcNAc(b1-4)][Neu5Ac(a2-3)Gal(b1-3)GlcNAc(b1-2)Man(a1-6)]Man(b1-4)GlcNAc(b1-4)GlcNAc
Method in brief: as §1

[14] = target: Neu5Ac(a2-3)Gal(b1-4)GlcNAc(b1-2)Man
Method in brief: as §1

[15] = target: Neu5Ac(a2-3)Gal(b1-4)GlcNAc(b1-2)Man(a1-3)[GlcNAc(b1-4)][Neu5Ac(a2-3)Gal(b1-4)GlcNAc(b1-2)Man(a1-6)]Man(b1-4)GlcNAc(b1-4)GlcNAc
Method in brief: as §1

[16] = target: Neu5Ac(a2-3)Gal(b1-4)GlcNAc(b1-2)[Neu5Ac(a2-3)Gal(b1-4)GlcNAc(b1-4)]Man(a1-3)[GlcNAc(b1-4)][Neu5Ac(a2-3)Gal(b1-4)GlcNAc(b1-2)[Neu5Ac(a2-3)Gal(b1-4)GlcNAc(b1-6)]Man(a1-6)]Man(b1-4)GlcNAc(b1-4)GlcNAc
Method in brief: as §1

[17] = target: Neu5Ac(a2-3)Gal(b1-4)GlcNAc(b1-3)Gal(b1-4)GlcNAc(b1-3)[Neu5Ac(a2-3)Gal(b1-4)GlcNAc(b1-3)Gal(b1-4)GlcNAc(b1-6)]GalNAc
Method in brief: as §1

[18] = target: Neu5Ac(a2-3)Gal6S(b1-4)[Fuc(a1-3)]GlcNAc
Method in brief: as §1

[19] = target: Neu5Ac(a2-6)Gal(b1-4)GlcNAc(b1-2)Man(a1-3)[GlcNAc(b1-4)][Neu5Ac(a2-6)Gal(b1-4)GlcNAc(b1-2)Man(a1-6)]Man(b1-4)GlcNAc(b1-4)GlcNAc
Method in brief: as §1

[20] = target: Neu5Ac(a2-6)Gal(b1-4)GlcNAc(b1-2)Man(a1-3)[Neu5Ac(a2-3)Gal(b1-4)GlcNAc(b1-2)Man(a1-6)]Man(b1-4)GlcNAc(b1-4)GlcNAc
Method in brief: as §1

[21] = target: Neu5Ac(a2-6)Gal(b1-4)GlcNAc(b1-3)Gal(b1-4)GlcNAc(b1-3)Gal(b1-4)GlcNAc(b1-2)Man(a1-3)[Neu5Ac(a2-6)Gal(b1-4)GlcNAc(b1-3)Gal(b1-4)GlcNAc(b1-3)Gal(b1-4)GlcNAc(b1-2)Man(a1-6)]GalNAc
Method in brief: as §1

[22] = target: Neu5Ac(a2-6)Gal(b1-4)GlcNAc(b1-3)Gal(b1-4)GlcNAc(b1-6)[Gal(b1-3)]GalNAc
Method in brief: as §1

[23] = target: Neu5Ac(a2-8)Neu5Ac(a2-8)Neu5Ac(a2-3)Gal(b1-4)Glc
Method in brief: as §1

Neu5Gc(a2-6)GalNAc = target: Neu5Gc(a2-6)GalNAc
Method in brief: as §1

B1: CVN-E41G (protein)
chain: MHHHHHHENLYFQSGNFSQACYNSAIQGSVLTSTCIRTNGGYNTSSIDLNSVIANVDGSLKWQGSNFIETCRNTQLAGSSELAAECKTRAQQFVSTKINLDDHIAAIDGTLKYE
In the case of B1, the “glycan array binding signal (z-score)” value [1] is reported as -0.211, the “glycan array binding signal (z-score)” value [2] is reported as -0.064 and the “glycan array binding signal (z-score)” value [3] is reported as -0.204. For the same binder, the “glycan array binding signal (z-score)” value [4] was -0.168, the “glycan array binding signal (z-score)” value (Kdn(a2-3)Gal(b1-4)Glc) was -0.177 and the “glycan array binding signal (z-score)” value [5] was 8.7. The “glycan array binding signal (z-score)” value [6] was 8.39, the “glycan array binding signal (z-score)” value (Man(a1-2)Man(a1-3)Man) was 7.22 and the “glycan array binding signal (z-score)” value [7] was 8.35. For the same binder, the “glycan array binding signal (z-score)” value [8] was 10.5, the “glycan array binding signal (z-score)” value [9] was 5.81 and the “glycan array binding signal (z-score)” value [10] was 9.42. The “glycan array binding signal (z-score)” value [11] was 6.36, the “glycan array binding signal (z-score)” value [12] was 3.98 and the “glycan array binding signal (z-score)” value [13] was 0.053. The “glycan array binding signal (z-score)” value [14] was 0.044, the “glycan array binding signal (z-score)” value [15] was -0.212 and the “glycan array binding signal (z-score)” value [16] was -0.177. The “glycan array binding signal (z-score)” value [17] was -0.218, the “glycan array binding signal (z-score)” value [18] was -0.235 and the “glycan array binding signal (z-score)” value [19] was -0.208. For the same binder, the “glycan array binding signal (z-score)” value [20] was -0.216, the “glycan array binding signal (z-score)” value [21] was -0.108 and the “glycan array binding signal (z-score)” value [22] was -0.172. The “glycan array binding signal (z-score)” value [23] was -0.226 and the “glycan array binding signal (z-score)” value (Neu5Gc(a2-6)GalNAc) was -0.18.
